Assay results reported in PubChem BioAssay AID1159580 (chemical genetic matrix, 2015).
About 2,000 (36%) of roughly 5,500 compounds were called active. Another 18% or so got no clear call; they are omitted. No stated cut-off is given here; in the data, active means normalized growth mostly below about 0.91 (no sharp cut-off); inconclusive means no clear call, values can overlap the other calls; inactive means mostly above about 0.92. The list shows a part of the results.

Experiment: chemical genetic growth profiling, strain panel (AID 1159580);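 further: tested at 20 µM; growth read once vehicle control cultures reached saturation at 30 °C; 1 = growth at the plate median or of vehicle wells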
Settings: S. cerevisiae deletion strains, growth OD
[1] = locus YDL101C, strain DUN1, stronger effect = lower value
[2] = locus YHR030C, strain SLT2, stronger effect = lower value
[3] = locus YAR019C, strain CDC15, stronger effect = lower value
[4] = locus YBL105C, strain PKC1, stronger effect = lower value
[5] = locus YBR135W, strain CKS1, stronger effect = lower value
[6] = locus YBR136W, strain MEC1, stronger effect = lower value
[7] = locus YBR160W, strain CDC28, stronger effect = lower value
[8] = locus YDL017W, strain CDC7, stronger effect = lower value
[9] = locus YDL028C, strain MPS1, stronger effect = lower value
[10] = locus YDL108W, strain KIN28, stronger effect = lower value
[11] = locus YDL132W, strain cdc53, stronger effect = lower value
[12] = locus YDL214C, strain PRR2, stronger effect = lower value
[13] = locus YDR052C, strain DBF4, stronger effect = lower value
[14] = locus YDR054C, strain cdc34, stronger effect = lower value
[15] = locus YDR226W, strain ADK1, stronger effect = lower value
[16] = locus YDR477W, strain SNF1, stronger effect = lower value
[17] = locus YER123W, strain YCK3, stronger effect = lower value
[18] = locus YER133W, strain GLC7, stronger effect = lower value
[19] = locus YFL009W, strain cdc4, stronger effect = lower value
[20] = locus YFL029C, strain CAK1, stronger effect = lower value
[21] = locus YFR003C, strain YPI1, stronger effect = lower value
[22] = locus YFR019W, strain FAB1, stronger effect = lower value
[23] = locus YFR028C, strain CDC14, stronger effect = lower value
[24] = locus YGR040W, strain KSS1, stronger effect = lower value
[25] = locus YGR052W, strain FMP48, stronger effect = lower value
[26] = locus YGR092W, strain DBF2, stronger effect = lower value
[27] = locus YHR079C, strain IRE1, stronger effect = lower value
[28] = locus YHR082C, strain KSP1, stronger effect = lower value
[29] = locus YHR205W, strain SCH9, stronger effect = lower value
[30] = locus YIL147C, strain SLN1, stronger effect = lower value
[31] = locus YJL095W, strain BCK1, stronger effect = lower value
[32] = locus YJL128C, strain PBS2, stronger effect = lower value
[33] = locus YJL157C, strain FAR1, stronger effect = lower value
[34] = locus YJR016C, strain ILV3, stronger effect = lower value
[35] = locus YJR066W, strain TOR1 (second series), stronger effect = lower value
[36] = locus YJR066W, strain TOR1, stronger effect = lower value
[37] = locus YKL048C, strain ELM1, stronger effect = lower value
[38] = locus YKL067W, strain YNK1, stronger effect = lower value
[39] = locus YKL101W, strain HSL1, stronger effect = lower value
[40] = locus YKL193C, strain SDS22, stronger effect = lower value
[41] = locus YKL203C, strain TOR2, stronger effect = lower value
[42] = locus YLR113W, strain HOG1, stronger effect = lower value
[43] = locus YLR133W, strain CKI1, stronger effect = lower value
[44] = locus YLR403W, strain SFP1, stronger effect = lower value
[45] = locus YML070W, strain DAK1, stronger effect = lower value
[46] = locus YMR001C, strain CDC5, stronger effect = lower value
[47] = locus YMR205C, strain PFK2 (second series), stronger effect = lower value
[48] = locus YMR277W, strain FCP1, stronger effect = lower value
[49] = locus YNL006W, strain LST8, stronger effect = lower value
[50] = locus YNL020C, strain ARK1, stronger effect = lower value
[51] = locus YNL161W, strain CBK1, stronger effect = lower value
[52] = locus YNL183C, strain NPR1, stronger effect = lower value
[53] = locus YNL207W, strain RIO2, stronger effect = lower value
[54] = locus YNL222W, strain SSU72, stronger effect = lower value
[55] = locus YNL307C, strain MCK1 (second series), stronger effect = lower value
[56] = locus YOL078W, strain AVO1, stronger effect = lower value
[57] = locus YOL136C, strain PFK27, stronger effect = lower value
[58] = locus YOR061W, strain CKA2, stronger effect = lower value
[59] = locus YOR119C, strain RIO1, stronger effect = lower value
[60] = locus YOR231W, strain MKK1, stronger effect = lower value
[61] = locus YOR329C, strain SCD5, stronger effect = lower value
[62] = locus YPL031C, strain PHO85, stronger effect = lower value
[63] = locus YPL153C, strain RAD53, stronger effect = lower value
[64] = locus YPL204W, strain HRR25, stronger effect = lower value
[65] = locus YPL209C, strain IPL1, stronger effect = lower value
[66] = locus YPL256C, strain CLN2, stronger effect = lower value
[67] = locus YPR025C, strain CCL1, stronger effect = lower value
[68] = locus YPR106W, strain ISR1, stronger effect = lower value
[69] = locus YPR111W, strain DBF20, stronger effect = lower value
[70] = strain NNK1, stronger effect = lower value
[71] = strain TSCII, stronger effect = lower value

Measured: normalized growth

O=C(NNc1c(Cl)cc(Cl)cc1Cl)NC(=O)c1ccccc1F
inactive: locus YAL013W, strain DEP1, stronger effect = lower value 0.997 | locus YBR229C, strain ROT2, stronger effect = lower value 0.982 | [1] 0.998 | locus YDL134C, strain PPH21, stronger effect = lower value 1.02 | locus YDR150W, strain NUM1, stronger effect = lower value 1.02 | locus YEL061C, strain CIN8, stronger effect = lower value 0.996 | locus YGR078C, strain PAC10, stronger effect = lower value 1 | [2] 0.905 | locus YHR087W, strain rtc3, stronger effect = lower value 1.02 | locus YJL187C, strain SWE1, stronger effect = lower value 0.999 | locus YJR043C, strain POL32, stronger effect = lower value 1 | locus YJR075W, strain HOC1, stronger effect = lower value 0.99 | locus YKL190W, strain CNB1, stronger effect = lower value 1.02 | locus YLR039C, strain RIC1, stronger effect = lower value 0.936 | locus YLR058C, strain SHM2 (second series), stronger effect = lower value 1.02 | locus YLR085C, strain ARP6, stronger effect = lower value 0.992 | locus YLR262C, strain YPT6, stronger effect = lower value 0.965 | locus YML094W, strain GIM5, stronger effect = lower value 1 | locus YMR219W, strain ESC1, stronger effect = lower value 1.02 | locus YMR263W, strain SAP30, stronger effect = lower value 1.01 | locus YNL128W, strain TEP1, stronger effect = lower value 1.01 | locus YNL153C, strain GIM3, stronger effect = lower value 0.989 | locus YNL298W, strain CLA4 (second series), stronger effect = lower value 0.986 | locus YNL322C, strain KRE1, stronger effect = lower value 1 | locus YNR030W, strain Alg12, stronger effect = lower value 1.04 | locus YPL055C, strain LGE1, stronger effect = lower value 1.01 | locus YPL241C, strain CIN2, stronger effect = lower value 0.986 | locus YPR135W, strain CTF4, stronger effect = lower value 0.966

O=C(NNc1ccc(Cl)cc1)c1ccc(F)cc1F
active: [17] 0.404 | [22] 0.547 | [26] 0.345 | [2] 0.372 | [31] 0.271 | [35] 0.606 | [37] 0.747 | [42] 0.373 | [43] 0.701 | [45] 0.54 | [55] 0.451 | [57] 0.616 | [58] 0.399 | [66] 0.487
inactive: [3] 0.937 | [4] 0.942 | [5] 0.952 | [6] 0.946 | [7] 0.942 | [8] 0.95 | [9] 0.959 | [1] 0.949 | [10] 0.959 | [11] 0.967 | [12] 0.701 | [13] 0.938 | [14] 0.949 | [15] 0.967 | [16] 0.701 | [18] 0.755 | [19] 0.971 | [20] 0.944 | [21] 0.952 | [23] 0.958 | [24] 0.718 | [25] 0.63 | [27] 0.747 | [28] 0.762 | [29] 0.663 | [30] 0.953 | [32] 0.897 | [33] 0.736 | [34] 0.94 | [36] 0.759 | [38] 0.752 | [39] 0.784 | [40] 0.949 | [41] 0.855 | [44] 0.744 | [46] 0.942 | [47] 0.826 | [48] 0.956 | [49] 0.968 | [50] 0.765 | [51] 0.947 | [52] 0.777 | [53] 0.946 | [54] 0.946 | [56] 0.948 | [59] 0.796 | [60] 0.695 | [61] 0.95 | [62] 0.766 | [63] 0.696 | [64] 0.723 | [65] 0.941 | [67] 0.947 | [68] 0.965 | [69] 0.974 | [70] 0.937 | [71] 0.947

Cc1ccc(N2C(=O)CSC2c2ccc(Cl)c(Cl)c2)cc1Cl (stereo unspecified)
active: [2] 0.808 | [42] 0.791 | [66] 0.826
inactive: [3] 0.982 | [4] 0.974 | [5] 0.982 | [6] 0.976 | [7] 0.978 | [8] 0.975 | [9] 0.977 | [1] 0.97 | [10] 0.98 | [11] 0.982 | [12] 0.95 | [13] 0.98 | [14] 0.971 | [15] 0.973 | [16] 0.96 | [17] 0.956 | [18] 0.981 | [19] 0.977 | [20] 0.977 | [21] 0.973 | [22] 0.97 | [23] 0.988 | [24] 0.965 | [25] 1.01 | [26] 0.935 | [27] 0.887 | [28] 1.07 | [29] 0.94 | [30] 0.981 | [31] 0.918 | [32] 0.922 | [33] 0.961 | [34] 0.988 | [35] 0.913 | [36] 0.995 | [37] 0.957 | [38] 0.959 | [39] 0.953 | [40] 0.977 | [41] 1.01 | [43] 0.947 | [44] 0.95 | [45] 0.943 | [46] 0.975 | [47] 0.977 | [48] 0.981 | [49] 0.976 | [50] 0.933 | [51] 0.977 | [52] 0.994 | [53] 0.968 | [54] 0.988 | [55] 0.942 | [56] 0.982 | [57] 0.928 | [58] 0.953 | [59] 1.03 | [60] 0.937 | [61] 0.972 | [62] 0.957 | [63] 0.984 | [64] 0.933 | [65] 0.976 | [67] 0.977 | [68] 0.971 | [69] 0.962 | [70] 0.959 | [71] 0.981

O=C1CSC(c2ccc(C(F)(F)F)cc2)N1c1ccc(C(F)(F)F)cc1 (stereo unspecified)
active: [42] 0.829
inactive: [3] 0.998 | [4] 1 | [5] 0.997 | [6] 1 | [7] 1 | [8] 1 | [9] 0.999 | [1] 1 | [10] 0.996 | [11] 0.997 | [12] 0.952 | [13] 1.01 | [14] 1 | [15] 1 | [16] 0.966 | [17] 0.911 | [18] 0.968 | [19] 1 | [20] 0.986 | [21] 0.994 | [22] 0.95 | [23] 0.993 | [24] 0.962 | [25] 0.972 | [26] 0.979 | [2] 0.878 | [27] 0.897 | [28] 0.936 | [29] 0.885 | [30] 1 | [31] 0.933 | [32] 0.939 | [33] 0.976 | [34] 1 | [35] 0.951 | [36] 0.936 | [37] 0.968 | [38] 0.946 | [39] 0.923 | [40] 1 | [41] 1.02 | [43] 0.949 | [44] 0.949 | [45] 0.924 | [46] 1 | [47] 0.942 | [48] 0.999 | [49] 1 | [50] 0.957 | [51] 1.01 | [52] 0.898 | [53] 0.995 | [54] 1 | [55] 0.941 | [56] 1.01 | [57] 0.937 | [58] 0.943 | [59] 1.03 | [60] 0.914 | [61] 1 | [62] 0.97 | [63] 0.96 | [64] 0.959 | [65] 1.01 | [66] 0.871 | [67] 0.998 | [68] 0.988 | [69] 0.979 | [70] 0.98 | [71] 0.999
